# Laboratory results: PubChem BioAssay AID2098 (Broad Institute, 2009)
# Out of some 300,000 compounds screened, about 2,300 (0.77%) were called active. This excerpt belongs to a sample that is enriched for actives. Unmarked numbers belong to inactive results.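 Rule for the calls: active = more than half of replicate wells show activity change below -50%, luminescence cut by over half; inconclusive = some wells, but at most half, below -50%; inactive = no replicate well below -50%.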
# Assay: HSF1 inhibitors in luciferase reporter cells, primary screen, cell-based, NIH3T3, luminescence (AID 2098);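 note: luciferase reports HSF-1 transcriptional activity via heat shock element; 0% = median of DMSO wells and -100% = zero luminescence signal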
# Details: NIH3T3-HGL HSE-luciferase, MG132-induced, luminescence 8 h; hits give low values; screened at 7.5 µM (by protocol)
row,SMILES,"activity change, negative = inhibition"
1,CC(C)(CCl)C(=O)Nc1ccc(Sc2ccc(F)cc2)cc1,6.39%
2,N/C(=N\OC(=O)CCC1CCCCC1)c1ccccn1,17.7%
3,O=C(COC(=O)c1ccccn1)NNC(=O)c1ccc([N+](=O)[O-])cc1,-1.26%
4,COC(=O)CCCC1=CC2=C(c3ccccc3)C(=O)C(C)(OC(=O)C3CCCC3)C(=O)C2=CN1c1ccc(OC)cc1 (stereo not given),-88.7% (active)
5,COC(=O)Cc1[nH]n(-c2nc3ccccc3s2)c(=O)c1C(C)=Nc1ccc(OC)cc1,-58.9% (active)
6,COc1ccc(-c2cn(-c3ccc(OC)cc3)c(=S)[nH]2)cc1,9.62%
7,Cn1c(-c2sccc2OCc2cccc(C(F)(F)F)c2)n[nH]c1=S,-82.6% (active)
8,O=C1/C(=C\c2ccc(O)cc2)CCC1CNc1ccc(Cl)cc1 (stereo not given),-5.88%
9,C=CCNC(=O)C1CC2c3ccccc3C1c1ccccc12 (stereo not given),-1.08%
10,Cc1ccc(/C=C2\SC(=S)N(CCC(=O)Nc3ccc(O)cc3)C2=O)cc1,2.79%
11,CCN1CCN(C(c2cccnc2)c2cc(Cl)c3cccnc3c2O)CC1 (stereo not given),-81.5% (active)
12,CCCCn1c(N)c(N(CC(C)C)C(=O)c2ccc(-n3c(C)ccc3C)cc2)c(=O)[nH]c1=O,-2.25%
13,CCOc1ccccc1NC(=O)c1cccnc1,-2.44%
14,c1c2c(cc3sc(N4CCCCC4)nc13)OCCO2,-55.1% (active)
15,COc1ccc(Cn2c(=O)sc3ccccc32)cc1OC,-4.6%
16,O=C(NC1CCCCC1)c1ccc(-c2ccc(Cl)cc2)o1,43.4%
17,CCOc1ccc(OCc2ccc(C(=O)N(C)c3ccccc3)o2)cc1,9.19%
18,COc1ccc(/C=N/NC(=O)CNC(=O)c2ccc(S(=O)(=O)N3CCCC3)cc2)c(OC)c1,-4.96%
19,Cc1cccc(C(=O)NC(=S)N2CCN(c3ccc([N+](=O)[O-])cc3)CC2)c1,-62.5% (active)
20,O=c1c2ccccc2nc2n1C1(CCCCC1)Cc1ccccc1-2,15.3%
21,COC(=O)c1nc(NC(=O)c2ccc(F)cc2)n[nH]1,3%
22,COc1ccc(CCNC(=S)N2CCN(S(=O)(=O)c3ccc(F)cc3)CC2)cc1,-3.63%
23,CCOC(=O)c1ccc(NC(=S)N2CCCC2)cc1,19%
24,O=C(COC(=O)c1cnccn1)Nc1ccc(Cl)cc1C(F)(F)F,-5.67%

row,SMILES,"activity change, negative = inhibition"
1,O=C(COc1cccc2c1CCNC2=O)NC1CCCCC1,-0.75%
2,O=C(NNC(=O)c1ccc(-c2ccccc2)cc1)Nc1ccccc1,-2.47%
3,COc1ccc(C2=NOC(Cn3nc(C(=O)NCc4ccc5c(c4)OCO5)cc3-c3ccccc3)C2)cc1 (stereo not given),2.18%
4,COc1cccc(/C=C/C(=O)OCC(=O)N2CCCc3ccccc32)c1,0.601%
5,O=C(COc1ccccc1F)Nc1nc(-c2ccccn2)cs1,-13.1%
6,COc1cccc(NC(=O)C2CCCN(c3ncnc4c3nc3n4CCCCC3)C2)c1 (stereo not given),-3.75%
7,COCCN1C=C2C(=O)C(C)(OC(=O)C3CCCC3)C(=O)C=C2C=C1c1ccsc1 (stereo not given),0.381%
8,CCc1ccc(C(CNc2nc(C(F)(F)F)nc3ccccc23)N(C)C)cc1 (stereo not given),-82% (active)
9,COc1ccc(N(CC(=O)NC2CCCCCCC2)S(=O)(=O)c2c(C)nn(C)c2C)cc1,-60.7% (active)
10,COc1cccc(N2CC(NS(=O)(=O)c3ccc(Cl)cc3)CC2=O)c1 (stereo not given),8.69%
11,Cc1ccnc(NS(=O)(=O)c2ccc(NC(=O)c3ccc(S(=O)(=O)N(C)C)cc3)cc2)n1,1.75%
12,O=C(NC1CCCCC1)c1cc([N+](=O)[O-])ccc1N1CCOCC1,0.205%
13,COc1cc(SC)ccc1C(=O)Nc1nc(C)cs1,-63.8% (active)
14,CCN(Cc1cc2cc(C)ccc2[nH]c1=O)S(=O)(=O)c1ccccc1,-3.14%
15,CC(C)c1ccc(NC(=O)C2CCCN(S(=O)(=O)c3cccnc3)C2)cc1 (stereo not given),-2.05%
16,O=C(COc1ccccc1)Nc1ccc(C(=O)N2CCCC2)cc1,-3.01%
17,Cc1nc2ccccc2n1CC(O)c1ccccc1 (stereo not given),-6.27%
18,CCCNC(=S)N1CCCC(c2nc3ccccc3[nH]2)C1 (stereo not given),-82% (active)
19,Cc1cc(F)ccc1S(=O)(=O)N1CCCOC1CNC(=O)C(=O)NCCC1=CCCCC1 (stereo not given),-4.13%
20,Cc1ccc(OCC(=O)Oc2ccccc2[N+](=O)[O-])cc1,-1.37%
21,COc1cccc(OCC(=O)NNC(=O)c2cnccn2)c1,-5.69%
22,COc1ccc2[nH]c(=O)c(CN(Cc3cccnc3)S(=O)(=O)c3ccccc3F)cc2c1,-52.3% (active)
23,CCCCn1c(N)c(N(CCOC)C(=O)c2sc3ccccc3c2Cl)c(=O)[nH]c1=O,-1.16%
24,COc1ccc(Cl)cc1C=CC=NNC(=O)c1ccncc1,5.04%

row,SMILES,"activity change, negative = inhibition"
1,CCCc1cc(=O)[nH]c2nnc(SCC(=O)Nc3nnc(SCC)s3)n12,-2.82%
2,CC1COc2ccccc2N1C(=O)c1cccnc1Cl (stereo not given),-2.12%
3,COc1ccc(S(=O)(=O)N2CCCC2CNC(=O)C(=O)NC2CC2)cc1 (stereo not given),-3.82%
4,Cc1ccc(NC(=O)NCC(c2cccnc2)N2CCOCC2)cc1 (stereo not given),-69.8% (active)
5,COc1ccccc1OCCCC(=O)Nc1ccc2c(c1)OCCO2,1.02%
6,NC(=O)C1=C[C@H](c2csc3ccccc23)C[C@H](OCc2ccc(CO)cc2)O1,5.45%
7,Cc1nn(C)c(Cl)c1CN1CCC(n2nccc2NC(=O)C2CCCC2)CC1,-53.5% (active)
8,COc1ccccc1C(=O)NC(CCSC)C(=O)N1CCN(C/C=C/c2ccccc2)CC1 (stereo not given),6.22%
9,Cc1ccc2nc(SCC(=O)Nc3cccc4ccccc34)nc(=O)n2c1,4.93%
10,O=C(c1ccc(O)cc1)c1ccc(C(=O)O)c(C(=O)O)c1,-68% (active)
11,COC(=O)c1cc(S(=O)(=O)Nc2ccc(C)c(F)c2)c[nH]1,5.93%
12,CCCC(=O)N1c2ccccc2NC2=C(C(=O)CCC2)C1c1ccc(F)cc1 (stereo not given),-0.85%
13,Cc1ccc(C)c(OCCC(=O)OCC(=O)c2ccc3c(c2)NC(=O)CO3)c1,1.77%
14,O=C(Nc1ccc(F)c(Cl)c1)C1CCN(S(=O)(=O)c2cccnc2)CC1,-56.8% (active)
15,COc1ccc(NC(=O)c2cc(-c3ccc(C)cc3)on2)cc1,-1.83%
16,COc1cc(OC)c(C(=O)OCC(=O)N2CC(=O)Nc3ccccc32)cc1OC,11.6%
17,CC(=O)Nc1cccc(C(=O)OCC(=O)c2ccc3c(c2)OCO3)c1,-8.13%
18,Cn1cccc1C(=O)OCC(=O)c1ccc(Br)s1,-97.9%
19,CCCN(CCc1ccccc1)C1CCc2c(O)cccc2C1 (stereo not given),7.71%
20,COc1ccc(Cl)cc1C(=O)NNC(=S)NC1CCCC1,6.56%
21,CCC(C)N(C(=O)CSc1ncnc2c1cnn2-c1ccccc1)C1CCS(=O)(=O)C1 (stereo not given),0.752%
22,Cc1nc(C)c(-c2nnc(-c3cccc(S(=O)(=O)N(C)C)c3)o2)cc1C(=O)NN,-63.1% (active)
23,COc1ccc(NC(=O)Cn2c(=O)n(Cc3ccco3)c(=O)c3ccccc32)cc1,-89% (active)
24,Cc1ccn2c(=O)nc(SCC(=O)NCc3ccc(F)cc3)nc2c1,4.59%

row,SMILES,"activity change, negative = inhibition"
1,CN(c1ccc2nc3ccccc3c(=O)n2n1)C1CCCCC1,-86.8% (active)
2,COc1ccccc1C(=O)OCC(=O)NCCNC(=O)COC(=O)c1ccccc1OC,-54.9% (active)
3,Cn1cccc1C(=O)NNC(=O)COc1ccc(Br)cc1,-3.17%
4,COc1ccc(/C=C2\SC(=N)N(c3ccc(F)cc3)C2=O)cc1,-0.809%
5,Cc1cccc(NC(=O)c2nc[nH]c2C(=O)NCC(=O)OCc2ccccc2)c1,-13.1%
6,O=C(Nc1nnc(S(=O)(=O)N2CCOCC2)s1)c1cccc(Br)c1,4.12%
7,COc1ccc(NS(=O)(=O)c2ccc(C)c(C(=O)N(C)Cc3ccc(OC)cc3OC)c2)cc1,-0.123%
8,CCCCn1c(N)c(N(CC(C)C)C(=O)c2cccc(S(=O)(=O)N3CC(C)OC(C)C3)c2)c(=O)[nH]c1=O (stereo not given),-2.84%
9,COc1ccc(Nc2ncnc3sc(-c4ccccc4)cc23)c(OC)c1,-2.06%
10,O=C1CN(C(=O)COC(=O)c2cnc(Cl)c(Cl)c2)c2ccccc2N1,6.76%
11,Cc1ccc(C(=O)N/N=C/c2cccc3ccccc23)cn1,2.62%
12,CC(=O)Nc1ccc(NC(=O)C(C)OC(=O)C2CC(=O)N(CCc3ccccc3)C2)cc1 (stereo not given),-2.7%
13,O=C(Nc1cccc(-c2cccc(Cl)c2)c1)C1CCN(C2CCC2)CC1,-1.45%
14,COc1cccc(CNC(=O)C(=O)NCCC2CCCCN2S(=O)(=O)c2ccc(C)cc2)c1 (stereo not given),-3.75%
15,CCCCn1c(N)c(N(CC(C)C)C(=O)c2cccc(S(=O)(=O)N3CCN(C(C)=O)CC3)c2)c(=O)[nH]c1=O,0.146%
16,COc1cc2c(cc1OC)C(Cc1cc(OC)c(OC)cc1[N+](=O)[O-])=NCC2,-5.53%
17,CCOc1ccc(NS(=O)(=O)c2ccc(C(=O)NCC(c3ccccc3OC)N3CCCC3)cc2)cc1 (stereo not given),-3.53%
18,CSc1ncccc1C(=O)NC1CCCCCC1,-4.75%
19,COc1ccc(S(=O)(=O)NC(C)C(=O)Nc2cccc([N+](=O)[O-])c2)cc1 (stereo not given),-3.53%
20,CCN(CC)c1ccc(NC(=O)c2ccc(=O)[nH]c2)cc1S(=O)(=O)Nc1ccc(OC)cc1,2.04%
21,COc1cc(Cl)ccc1OCc1cc(C(=O)N(C)CCc2c(C)n[nH]c2C)no1,11.4%
22,O=C(Nc1ccccc1)Nc1ccc(C(F)(F)F)cn1,-1.47%
23,COc1ccc(C(=O)OCC(=O)NCCCc2ccccc2)cc1OC,-6.5%
